An excerpt weighted towards active compounds, which were near 3.9% of everything screened.
Eya2 inh – Eya2 (human) phosphatase inhibition; Potency, µM (top dose mostly 76.9 µM), hits mostly inhibitors; hit rate 0.006% among 330,000; recombinant Eya2, OMFP fluorescence dephosphorylation (OMFP is methylfluorescein phosphate); AID 488837
Target sequence (O00167 whole entry, looked up): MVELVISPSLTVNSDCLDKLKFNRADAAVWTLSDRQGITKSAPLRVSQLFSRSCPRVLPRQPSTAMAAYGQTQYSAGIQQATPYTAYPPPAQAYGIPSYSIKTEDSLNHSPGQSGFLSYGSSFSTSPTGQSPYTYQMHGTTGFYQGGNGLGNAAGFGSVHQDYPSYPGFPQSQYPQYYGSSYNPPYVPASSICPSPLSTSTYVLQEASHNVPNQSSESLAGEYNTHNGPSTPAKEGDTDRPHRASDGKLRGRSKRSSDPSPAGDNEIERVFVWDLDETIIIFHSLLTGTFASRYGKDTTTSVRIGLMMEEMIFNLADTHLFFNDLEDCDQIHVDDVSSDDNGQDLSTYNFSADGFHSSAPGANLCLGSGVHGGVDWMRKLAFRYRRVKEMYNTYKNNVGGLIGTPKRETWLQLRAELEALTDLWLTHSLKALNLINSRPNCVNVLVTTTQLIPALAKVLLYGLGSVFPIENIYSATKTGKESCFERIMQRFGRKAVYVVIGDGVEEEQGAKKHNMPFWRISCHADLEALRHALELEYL
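Eya2 protein (added as 0.2 uM solution) was preincubated with compound for 10 min at ambient temperature in 50 mM HEPES pH 7.5, 50 mM NaCl, 5 uM MgCl2, 0.05% BSA, 1 mM DTT. OMFP (added at 50 uM) then reacted 10 min; fluorescence read at 485/525 nm.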
D1 antagonist – blocks dopamine activation of the human D1 receptor. activity change, negative = inhibition, % at 10 µM. hit rate 3.2% among 360,000. P21728. HEK293 TREx D1 cells, calcium flux, dopamine EC80; stronger effect = lower value; in the data active = activity change below about -30%
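After overnight tetracycline induction at 30 C, force-coupled D1 HEK293 cells took up a no-wash calcium dye at room temperature. Compounds were added and monitored 180 s, and the response to EC80 dopamine was then recorded.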
D1 potentiator – potentiators of human D1 dopamine receptor; potentiation, % at 10 µM; AID 504651; hit rate 0.036% among 360,000; HEK293 TREx D1 cells, calcium flux, dopamine EC20 potentiation; P21728; in the data active = potentiation above about 30%
USP2a block – USP2a (human) protease inhibition; USP2 core, Ub-CHOP2 coupled fluorogenic reporter, 485/531; hit rate 0.01% among 330,000; O75604; Potency, µM (doses to about 38.3 µM), most hits filed as inhibitors; AID 463254
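Deubiquitinase activity read as fluorescence (485/531 nm) after Ub-CHOP2 cleavage activates the enterokinase reporter on its substrate; USP2 core 10nM, Ub-CHOP2 and substrate 25nM each, 30min compound preincubation then 60min RT; data normalized to NEM, curves fitted.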
D1 agonist – agonists of human D1 dopamine receptor | HEK293 T-REx D1 cells, calcium flux, agonist mode | hit rate 1% among 360,000 | AID 504660 | activation, % at 2 µM; in the data active = activation above about 30%
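Agonism was scored from calcium flux recorded over 180 s (1 read/s) after pintool compound addition, following a 10-cycle baseline. Cells were inducible force-coupled HEK293 TREx D1, plated overnight at 30 C and loaded with no-wash calcium dye.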
GALK inh – galactokinase (human) inhibition; P51570; Purified GALK, Kinase-Glo residual ATP luminescence; Potency, µM (titrated, usually from 57.5 µM), usual class: inhibitors; hit rate 0.007% among 270,000; AID 1868
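5 nM enzyme, 35 uM ATP, 100 uM galactose, 20 mM HEPES pH8.0, 5 mM MgCl2; 1 h RT; residual ATP by Kinase-Glo Plus luminescence, qHTS format.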
Large screens that a line does not name were inactive; ! = not confirmed by another sample. Unless noted, calls follow the shape of the dose curve; as a rule, active = well fitted inhibition curve with a large enough effect; inconclusive = small, poorly fitted or top-dose-only effect, or effect the other way; inactive = flat fitted curve, though single readings scatter.

Clc1ccc(N/N=C/c2ccncc2)cc1Cl	D1 antagonist -34
O=C(NCCN1C(=O)S/C(=C\c2ccc(Cl)c([N+](=O)[O-])c2)C1=O)C1=COCCO1	D1 antagonist -57 (no result: GALK inh)
COCc1nn2c(N)c(-c3ccccc3)cnc2c1-c1ccccc1	D1 antagonist -35
COc1ccc(NC(=O)CN(C)C(=O)c2ccc(=O)[nH]c2)cc1	none
O=C(O)c1ccc2c(c1)C(=O)N([C@H](Cc1ccc(C(F)(F)F)cc1)C(=O)O)C2=O	D1 antagonist -47.8 (no result: GALK inh)
O=C(NCc1nc2ccccc2[nH]1)c1c(F)cccc1F	none (no result: Eya2 inh, USP2a block, GALK inh)
O=C(Nc1ccccc1F)c1ccc(Cn2nc(N3CCN(c4ccccc4)CC3)ccc2=O)o1	none (no result: Eya2 inh, USP2a block, GALK inh)
COc1cc(OC)c(NC(=O)C(NS(=O)(=O)c2cccc3nsnc23)c2ccccc2)cc1Cl (stereo not drawn)	none (no result: Eya2 inh, USP2a block, GALK inh)
Cn1c(=O)oc2cc(S(=O)(=O)N3CCC(C(=O)N4CCN(c5ccc(Cl)cc5)CC4)CC3)ccc21	none (no result: Eya2 inh, USP2a block, GALK inh)
CCSC1=C(C#N)C(c2cccc(O)c2)CC(=O)N1 (stereo not drawn)	none
CC(C)Cn1c(N)c(C(=O)CSc2ccc3c(c2)OCCO3)c(=O)n(C)c1=O	D1 antagonist -33
Cc1ccc(S(=O)(=O)Nc2ccc3c(c2)OCCO3)cc1C	none
Cc1cc2oc(C(=O)NCc3ccncc3)c(C)c2cc1C	D1 antagonist -36
Cc1ccccc1CS(=O)(=O)CCC(=O)NCCCN1CCN(c2ccccc2F)CC1	none
COCCNC(=O)c1c(NC(=O)c2cc(=O)c3cc(C)cc(C)c3o2)sc2c1CCCC2	none (no result: Eya2 inh, USP2a block, GALK inh)
CCc1cccc(C)c1NC(=O)C(NS(=O)(=O)c1ccc2c(c1)CCC(=O)N2)c1ccccc1 (stereo not drawn)	none (no result: Eya2 inh, USP2a block, GALK inh)
Cc1ccc(CNC(=O)/C(C#N)=C\c2ccc(N(C)C)cc2)cc1	USP2a block inconclusive
CCCSc1nnc(-c2cnn(-c3ccccc3)c2-n2cccc2)n1C	D1 agonist 36
Cc1ccc(C(OCC(O)CNC(C)c2ccccc2)c2ccccc2)cc1 (stereo not drawn)	D1 antagonist -38
COc1ccc(CNC(=O)CCCN2C(=O)c3cccnc3Oc3ccc(Cl)cc32)cc1	none (no result: Eya2 inh, USP2a block, GALK inh)
Cc1ccc(C(=O)NC(C)CCc2ccccc2)cc1[N+](=O)[O-] (stereo not drawn)	D1 antagonist -62
CN(C)c1ccc(/C=C(\C#N)C(=O)NCc2ccco2)cc1	D1 agonist 35.1
Cc1cccc(NC(=O)c2cccc(OC(=S)N3CCOCC3)c2)c1C	D1 antagonist -32
COc1ccc(C(=O)CC2(O)C(=O)Nc3c(C)cccc32)c(OC)c1OC (stereo not drawn)	none (no result: Eya2 inh, USP2a block, GALK inh)
O=C(CSc1c2c(nc3ccc(Cl)cc13)CCCC2)N1CCCCC1	none (no result: Eya2 inh, USP2a block, GALK inh)
Cc1ccc(OCC(=O)Nc2sc3c(c2C(N)=O)CCCC3)c(C(C)(C)C)c1	D1 antagonist -39 (no result: Eya2 inh, USP2a block, GALK inh)
C=CCn1c(COc2ccccc2F)nnc1SCC(=O)c1c[nH]c2ccccc12	D1 antagonist -34.9
COc1ccccc1C(=O)COC(=O)C(NC(=O)Cc1ccccc1)C(C)C (stereo not drawn)	none (no result: D1 antagonist, D1 potentiator, D1 agonist, GALK inh)
Cc1cccc(N(CC(=O)NCc2ccco2)C(=O)CCC(=O)Nc2nccs2)c1C	none (no result: D1 potentiator)
CCCCn1c(NCc2ccccc2O)nc2ccccc21	none
COc1ccccc1CNC(=O)c1ccc(CS(=O)(=O)c2ccc(C)cc2)o1	D1 antagonist -50.2
CCCNC(=O)Nc1nc2ccccc2s1	D1 antagonist -72
O=C(c1ccc(CSc2nc3ccncc3n2Cc2ccc(F)cc2)cc1)N1CCCCCC1	none (no result: Eya2 inh, USP2a block, GALK inh)
CCOc1ccc(C2C(C(=O)Nc3ccccc3)=C(C)Nc3nc(SCc4cccc(OC)c4)nn32)cc1 (stereo not drawn)	none (no result: Eya2 inh, USP2a block, GALK inh)
O=C(COc1ccccc1O)Nc1ccc(Cl)cc1	D1 antagonist -36
CC(C)c1ccc(NC(=O)COC(=O)CSc2nnc(N)s2)cc1	none
CCOC(=O)C1=C(CC)OC(N)=C(C#N)C1c1ccc(OC)c(C)c1OC (stereo not drawn)	none (no result: GALK inh)
COc1ccc2c(c1)O[C@H](c1ccc3c(c1)OCO3)[C@@H](OC(=O)N[C@H]1CCCc3ccccc31)C2=O	D1 antagonist -57 (no result: GALK inh)
COc1ccc(N2CCN(C3CCN(S(=O)(=O)c4ccc(F)cc4)CC3)CC2)cc1	none (no result: GALK inh)
CC(Sc1nc(N)cc(=O)[nH]1)C(=O)Nc1nc2c(s1)CCCC2 (stereo not drawn)	D1 antagonist -41.5

Assay outcomes deposited in PubChem by National Center for Advancing Translational Sciences (NCATS).
